Compound activity from PubChem.
KLF5 inh: inhibitors of KLF5 expression. hit rate 0.23% among 290,000. DLD-1 KLF5 promoter-luciferase reporter, luminescence. AID 1700. inhibition, % at 5 µM;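 active = inhibition above a per-plate limit of that plate's mean compound inhibition plus 3 SD, cut at about 60% in these data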;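 also: 0% = DMSO wells and 100% = LY294002 at 200 µM; higher means less KLF5 promoter-driven luciferase light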
APP transl inh: APP translation inhibition; SH-SY5Y APP 5'UTR-luciferase reporter, luminescence; hit rate 0.82% among 190,000; inhibition, % at 2 µM;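 active = inhibition above a set limit, derived from the sample mean plus 3 SD, cut at about 45% in these data; inconclusive = one replicate passes the limit while the other fails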
BaF3 tox: counter-screen for JAK2V617F inhibitors: parental Ba/F3 viability inhibitors; CellTiter-Glo ATP luminescence; AID 1486; inhibition, % at 5.6 µM; hit rate 1.1% among 220,000;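 active = inhibition above a per-campaign cutoff, the mean inhibition of all tested compounds plus 3 SD, cut at about 27% in these data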;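 also: 0% = DMSO wells and 100% = JAK Inhibitor I control wells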
Ba/F3 V617F tox: loss of viability in JAK2V617F-driven Ba/F3 cells; AID 1446; hit rate 1.1% among 220,000; inhibition, % at 5.6 µM; Ba/F3 EpoR-JAK2V617F viability, ATP luminescence;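 active = inhibition above the campaign mean plus 3 SD over all tested compounds, cut at about 24% in these data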;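 also: cytokine-independent growth of Ba/F3 cells driven by EpoR plus mutant JAK2; 0% = DMSO-treated cells and 100% = JAK inhibitor I control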
IEC-6 cytotox: IEC-6 cytotoxicity, counter-screen for KLF5 inhibitors | luminescence viability | inhibition, % at 5 µM | hit rate 0.78% among 290,000; in the data active = inhibition above about 22%;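 also: 0% = plate median of test compound wells and 100% = cytotoxic reference compound wells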
aSyn 5UTR inh: 5' untranslated region of α-synuclein, MLPCN primary screen. alpha-synuclein 5'UTR reporter, inhibitor activity. inhibition, % (tested at 7.5 µM). AID 1813. hit rate 0.82% among 300,000; in the data active = inhibition above about 60%; inconclusive = no clear call, values can overlap the other calls;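 also: H4 neuroglioblastoma cells stably carrying SNCA 5'UTR luciferase fusion; 0% = DMSO wells and 100% = positive control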
An asterisk follows results filed as active; ? = inconclusive; · = no result shown. This is a sample that favours compounds with a hit; in the whole collection about 2.2% have one here.

SMILES	KLF5 inh	APP transl inh	BaF3 tox	Ba/F3 V617F tox	IEC-6 cytotox	aSyn 5UTR inh
COc1cc2c(cc1OC)-c1c(OC)c(OC)c(OC)c3ccnc(c13)C2=O	11	26	10	10	15	104*
CN(C(=O)CNC(=O)OCc1ccccc1)c1ccc(Br)cc1C(=O)c1ccccc1Cl	7	80*	15	10	3	17
CN1CCN(c2nc3ccccc3c(=O)n2-c2ccccc2)CC1	-18	4	5	-1	4	-6
COc1ccc(CNC(=O)C(NC(C)=O)C(C)C)cc1OC (centres undefined)	-3	-17	1	3	1	1
CCOc1ccc(Cl)cc1CNCCc1ccccc1F	-31	·	63*	29*	0	-1
COC(=O)C1=C(c2ccc(S(C)(=O)=O)cc2)C[C@@H]2CC[C@H]1N2C(=O)NCc1cccc2ccccc12	·	·	·	·	·	26
CC12CC[C@H]3[C@@H](CCC4(O)C[C@H](O)CCC34/C=N/NC(=O)c3ccc(O)cc3)C1(O)CCC2C1=CC(=O)OC1 (some centres undefined)	-18	·	-5	-1	1	15
Cc1ccc(-n2c(-c3cccs3)nc3ccccc3c2=O)cc1	-20	0	7	0	-3	8
COc1ccc(C2=NS(=O)(=O)N(C)C(C(=O)N3CCC4(CC3)OCCO4)=C2)cc1OC	-16	·	·	·	-5	18
O=C1NC(=S)N(c2ccccc2)C(=O)C1C(c1ccncc1)C1C(=O)NC(=S)N(c2ccccc2)C1=O (centres undefined)	-45	4	5	-1	0	7
C[C@H]1O[C@@H](O[C@H]2[C@@H](O)C[C@H](O[C@H]3[C@@H](O)C[C@H](O[C@H]4CC[C@@]5(C)[C@H](CC[C@@H]6[C@@H]5CC[C@]5(C)[C@@H](C7=CC(=O)OC7)CC[C@]65O)C4)O[C@@H]3C)O[C@@H]2C)C[C@H](O)[C@@H]1O	100*	94*	6	-1	5	·
O=c1c2ccccc2nc(/C=C/c2ccc([N+](=O)[O-])o2)n1-c1ccc(O)cc1	-31	80*	3	3	-4	100*
Cc1ccc(-c2nc3ccccc3c(=O)n2-c2ncccc2C)cc1	-17	20	95*	2	5	24
CN(C)c1ccc(/C=C/C=C/c2sc3ccccc3[n+]2C)cc1	5	·	79*	99*	18	?
COc1ccc(O)c2c(=O)c3c(OC)cc4c(c3oc12)C1C=COC1O4 (centres undefined)	2	·	8	4	30*	94*
Cc1ccccc1-n1c(/C=C/c2ccccn2)nc2ccccc2c1=O	-16	·	-4	2	-2	-9
CC(=NCc1ccc(F)cc1)c1c(O)n(C)c(=O)n(C)c1=O	43	11	31*	35*	7	39
Cc1ccnc(-n2c(C)nc3ccccc3c2=O)c1	-37	-35	7	2	8	-16
CCCC(=O)NC(Oc1ccc(C(C)=O)cc1)C(Cl)(Cl)Cl (centres undefined)	9	-5	5	1	5	6
C=Cn1ccnc1P(=S)(c1ccc(Cl)cc1)c1nccn1C=C	-20	-3	4	0	-5	-10
O=[N+]([O-])c1ccc(N2CCCCCC2)c2ncccc12	-25	-17	0	1	4	16
COc1ccc(C(=O)N/N=C/C23CC[C@@H](O)CC2(O)CC[C@@H]2[C@@H]3CCC3(C)C(C4=CC(=O)OC4)CCC23O)cc1 (some centres undefined)	-23	·	3	-1	-8	89*
COC(=O)C(O)(c1ccc2c(c1)CCCN2)C(F)(F)F (centres undefined)	9	11	1	-2	6	-13
Cn1cccc1CN1CCN(C(=O)COc2ccccc2)CC1	-14	-12	1	-4	-6	-10
CC1=CC(=C2C(=O)NC(=S)NC2=O)C=C(C(F)(F)F)N1Cc1ccccc1	25	90*	14	5	9	113*
COC1CC(OC2CCC3(C)C(CCC4C3CCC3(C)C(C5=CC(=O)OC5)C(OC(C)=O)CC43O)C2)OC(C)C1OC1OC(COC2OC(CO)C(O)C(O)C2O)C(O)C(O)C1O (centres undefined)	·	·	·	·	·	115*
CC1(C)OC(c2ccccc2)=C/C(=C/C=C2C(=O)NC(=S)NC2=O)O1	1	-11	42*	-2	-7	16
Cc1ccc2c(c1)C1CN(C)CCC1N2C(=O)COc1ccc(S(=O)(=O)N2CCOCC2)cc1 (centres undefined)	9	-1	0	-1	2	-9
